Measured values published in PMC7862700, “An all-to-all approach to the identification of sequence-specific readers for epigenetic DNA modifications on cytosine”.

What was measured:
Assay in all cases: DAPPL (digital affinity profiling via proximity ligation, sequencing); 10 mM Tris-HCl pH 7.5, 50 mM NaCl, 1 mM DTT, 4% glycerol, room temperature, 30 min; GST-TFs on glutathione beads, 16-mer random dsDNA library, 0.1% formaldehyde crosslink after washing; high values mean tight binding
Conditions in all cases: protein: recombinant; tags: N-terminal GST; dsDNA, one strand shown
FLI1 = target: T1, FLI1 (Homo sapiens, UniProt Q01543 1-452)
T1 sequence: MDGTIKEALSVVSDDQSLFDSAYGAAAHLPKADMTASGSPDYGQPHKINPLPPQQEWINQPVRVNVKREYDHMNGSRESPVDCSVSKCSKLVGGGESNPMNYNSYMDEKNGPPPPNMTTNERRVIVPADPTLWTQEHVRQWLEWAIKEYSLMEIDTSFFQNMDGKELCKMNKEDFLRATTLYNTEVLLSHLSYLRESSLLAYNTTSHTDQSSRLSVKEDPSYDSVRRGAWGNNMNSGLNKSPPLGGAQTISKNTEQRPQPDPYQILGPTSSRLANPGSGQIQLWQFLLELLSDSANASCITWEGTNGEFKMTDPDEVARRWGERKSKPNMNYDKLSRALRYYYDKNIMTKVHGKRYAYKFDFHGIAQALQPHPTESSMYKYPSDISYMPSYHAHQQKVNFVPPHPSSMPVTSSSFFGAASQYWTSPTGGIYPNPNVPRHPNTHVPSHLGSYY
How it was run: (§1)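 Human transcription factors fused to GST were expressed in yeast, captured on glutathione beads, given DNA barcodes and pooled with a GST-only negative control. Pools were incubated with 200 nmole of a 16-mer random double-stranded DNA library in Tris/NaCl/DTT/glycerol buffer at room temperature for 30 min. They were then washed, crosslinked with 0.1% formaldehyde, proximity-ligated (BsaI/T4 ligase, 1 h, 37 °C), PCR-amplified and sequenced on an Illumina NextSeq500. Binding signal is each 6-mer's read frequency for a factor divided by its frequency for the GST control.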

ELK1 = target: T2, ELK1 (Homo sapiens, UniProt P19419 1-428)
T2 sequence: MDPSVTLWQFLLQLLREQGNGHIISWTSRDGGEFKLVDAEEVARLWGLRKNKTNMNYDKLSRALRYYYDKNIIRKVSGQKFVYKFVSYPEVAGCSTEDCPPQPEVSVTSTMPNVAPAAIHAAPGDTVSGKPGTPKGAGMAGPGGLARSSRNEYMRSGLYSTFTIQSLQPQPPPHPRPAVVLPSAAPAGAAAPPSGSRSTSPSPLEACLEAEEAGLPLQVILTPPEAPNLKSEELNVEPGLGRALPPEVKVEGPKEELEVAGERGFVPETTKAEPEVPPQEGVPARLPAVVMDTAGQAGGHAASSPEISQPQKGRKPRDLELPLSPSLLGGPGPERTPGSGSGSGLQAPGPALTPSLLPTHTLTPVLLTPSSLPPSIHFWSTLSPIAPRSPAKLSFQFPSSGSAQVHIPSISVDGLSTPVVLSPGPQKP
How it was run: as §1

GABPA = target: T3, GABPA (Homo sapiens, UniProt Q06546 1-454)
T3 sequence: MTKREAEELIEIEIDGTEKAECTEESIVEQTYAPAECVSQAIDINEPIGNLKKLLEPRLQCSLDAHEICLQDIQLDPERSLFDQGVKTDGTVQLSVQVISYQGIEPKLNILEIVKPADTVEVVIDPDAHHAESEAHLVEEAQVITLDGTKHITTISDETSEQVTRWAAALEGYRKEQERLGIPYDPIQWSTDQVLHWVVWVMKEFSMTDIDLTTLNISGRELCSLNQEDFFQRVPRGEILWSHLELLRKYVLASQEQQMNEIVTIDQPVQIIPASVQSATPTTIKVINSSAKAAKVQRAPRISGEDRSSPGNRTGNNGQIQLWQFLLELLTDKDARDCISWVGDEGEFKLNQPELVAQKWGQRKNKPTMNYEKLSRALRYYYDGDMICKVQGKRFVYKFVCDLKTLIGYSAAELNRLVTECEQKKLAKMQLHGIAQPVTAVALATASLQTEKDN
How it was run: as §1

ERG = target: T4, ERG (Homo sapiens, UniProt P11308 1-479)
T4 sequence: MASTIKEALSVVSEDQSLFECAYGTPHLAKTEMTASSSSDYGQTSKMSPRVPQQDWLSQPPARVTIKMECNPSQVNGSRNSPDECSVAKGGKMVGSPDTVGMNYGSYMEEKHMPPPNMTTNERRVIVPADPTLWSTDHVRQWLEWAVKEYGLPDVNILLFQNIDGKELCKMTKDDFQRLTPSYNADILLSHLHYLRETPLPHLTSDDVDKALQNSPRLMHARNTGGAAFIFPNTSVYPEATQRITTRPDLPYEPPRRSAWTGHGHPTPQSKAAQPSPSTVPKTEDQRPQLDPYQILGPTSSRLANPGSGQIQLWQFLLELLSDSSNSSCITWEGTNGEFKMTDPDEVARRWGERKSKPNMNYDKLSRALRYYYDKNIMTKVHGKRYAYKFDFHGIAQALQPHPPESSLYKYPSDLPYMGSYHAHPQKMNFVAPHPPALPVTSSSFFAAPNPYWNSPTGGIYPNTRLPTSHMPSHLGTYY
How it was run: as §1

ELF1 = ELF1 (Homo sapiens, UniProt P32519 1-619)
How it was run: as §1

EHF = target: T5, EHF (Homo sapiens, UniProt Q9NZC4 1-300)
T5 sequence: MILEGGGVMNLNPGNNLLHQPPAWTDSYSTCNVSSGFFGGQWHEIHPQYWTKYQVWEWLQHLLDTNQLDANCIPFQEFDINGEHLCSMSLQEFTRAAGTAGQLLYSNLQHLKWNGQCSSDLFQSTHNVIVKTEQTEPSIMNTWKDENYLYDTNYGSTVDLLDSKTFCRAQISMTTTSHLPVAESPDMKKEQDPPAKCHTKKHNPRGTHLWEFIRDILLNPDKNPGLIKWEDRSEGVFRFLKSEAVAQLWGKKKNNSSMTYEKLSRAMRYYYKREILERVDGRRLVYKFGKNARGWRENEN
How it was run: as §1

SPI1 = SPI1 (Homo sapiens, UniProt P17947 1-270)
How it was run: as §1

SPIB = SPIB (Homo sapiens, UniProt Q01892 1-262)
How it was run: as §1

ELK3 = target: T6, ELK3 (Homo sapiens, UniProt P41970 1-407)
T6 sequence: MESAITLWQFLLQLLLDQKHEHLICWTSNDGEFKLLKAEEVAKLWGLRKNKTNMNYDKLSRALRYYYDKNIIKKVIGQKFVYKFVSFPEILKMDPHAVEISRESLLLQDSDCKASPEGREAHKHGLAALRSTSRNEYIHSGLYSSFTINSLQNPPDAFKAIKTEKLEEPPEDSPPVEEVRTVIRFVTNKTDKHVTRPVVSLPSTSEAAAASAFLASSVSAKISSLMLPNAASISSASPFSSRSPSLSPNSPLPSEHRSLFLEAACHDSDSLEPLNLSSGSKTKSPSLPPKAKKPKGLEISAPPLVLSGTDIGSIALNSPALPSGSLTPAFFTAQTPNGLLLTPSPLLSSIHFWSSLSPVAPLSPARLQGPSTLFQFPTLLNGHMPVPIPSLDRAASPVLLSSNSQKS
How it was run: as §1

SPIB, sequence (Q01892 whole entry): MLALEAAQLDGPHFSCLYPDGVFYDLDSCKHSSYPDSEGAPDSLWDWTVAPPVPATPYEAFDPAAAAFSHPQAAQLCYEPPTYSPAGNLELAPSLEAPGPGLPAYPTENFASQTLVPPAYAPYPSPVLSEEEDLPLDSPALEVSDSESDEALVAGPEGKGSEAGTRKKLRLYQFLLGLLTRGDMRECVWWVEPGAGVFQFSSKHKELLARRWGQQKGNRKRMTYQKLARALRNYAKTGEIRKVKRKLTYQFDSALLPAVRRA
ELF1, sequence (P32519 whole entry): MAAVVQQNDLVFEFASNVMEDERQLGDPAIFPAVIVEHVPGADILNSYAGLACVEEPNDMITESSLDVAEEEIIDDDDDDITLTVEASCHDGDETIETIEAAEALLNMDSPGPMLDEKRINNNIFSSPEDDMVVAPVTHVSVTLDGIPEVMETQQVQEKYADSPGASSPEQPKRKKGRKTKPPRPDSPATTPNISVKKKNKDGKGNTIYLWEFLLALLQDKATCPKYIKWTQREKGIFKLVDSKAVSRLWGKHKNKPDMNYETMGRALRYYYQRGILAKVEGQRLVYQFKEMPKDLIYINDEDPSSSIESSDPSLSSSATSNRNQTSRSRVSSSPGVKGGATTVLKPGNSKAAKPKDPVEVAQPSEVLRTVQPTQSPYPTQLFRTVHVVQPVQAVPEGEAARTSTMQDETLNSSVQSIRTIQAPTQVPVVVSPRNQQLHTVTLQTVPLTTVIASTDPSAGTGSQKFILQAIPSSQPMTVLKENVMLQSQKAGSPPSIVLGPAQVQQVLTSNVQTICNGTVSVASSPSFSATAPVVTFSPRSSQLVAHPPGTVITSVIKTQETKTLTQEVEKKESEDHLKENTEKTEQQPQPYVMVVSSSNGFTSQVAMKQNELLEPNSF

Sequence | binding signal (FLI1) | binding signal (ELK1) | binding signal (GABPA) | binding signal (ERG) | binding signal (ELF1) | binding signal (EHF) | binding signal (SPI1) | binding signal (SPIB) | binding signal (ELK3)
CCCTCC | 1.37 fold enrichment (6-mer frequency, TF over GST control) | 1.54 fold enrichment (6-mer frequency, TF over GST control) | 1.5 fold enrichment (6-mer frequency, TF over GST control) | 1.41 fold enrichment (6-mer frequency, TF over GST control) | 1.49 fold enrichment (6-mer frequency, TF over GST control) | 1.37 fold enrichment (6-mer frequency, TF over GST control) | 1.35 fold enrichment (6-mer frequency, TF over GST control) | 1.39 fold enrichment (6-mer frequency, TF over GST control) | 1.37 fold enrichment (6-mer frequency, TF over GST control)
TTCCGT | 1.79 fold enrichment (6-mer frequency, TF over GST control) | 2.11 fold enrichment (6-mer frequency, TF over GST control) | 1.76 fold enrichment (6-mer frequency, TF over GST control) | 2.13 fold enrichment (6-mer frequency, TF over GST control) | 1.74 fold enrichment (6-mer frequency, TF over GST control) | 2 fold enrichment (6-mer frequency, TF over GST control) | 2.14 fold enrichment (6-mer frequency, TF over GST control) | 2.07 fold enrichment (6-mer frequency, TF over GST control) | 1.86 fold enrichment (6-mer frequency, TF over GST control)
TGTACC | 1.42 fold enrichment (6-mer frequency, TF over GST control) | 1.36 fold enrichment (6-mer frequency, TF over GST control) | 1.29 fold enrichment (6-mer frequency, TF over GST control) | 1.26 fold enrichment (6-mer frequency, TF over GST control) | 1.34 fold enrichment (6-mer frequency, TF over GST control) | 1.35 fold enrichment (6-mer frequency, TF over GST control) | 1.33 fold enrichment (6-mer frequency, TF over GST control) | 1.22 fold enrichment (6-mer frequency, TF over GST control) | 1.28 fold enrichment (6-mer frequency, TF over GST control)
AAGCGC | 1.2 fold enrichment (6-mer frequency, TF over GST control) | 1.11 fold enrichment (6-mer frequency, TF over GST control) | 1.12 fold enrichment (6-mer frequency, TF over GST control) | 1.13 fold enrichment (6-mer frequency, TF over GST control) | 1.15 fold enrichment (6-mer frequency, TF over GST control) | 1.19 fold enrichment (6-mer frequency, TF over GST control) | 1.07 fold enrichment (6-mer frequency, TF over GST control) | 1.23 fold enrichment (6-mer frequency, TF over GST control) | 1.19 fold enrichment (6-mer frequency, TF over GST control)
TGGCCC | 1.02 fold enrichment (6-mer frequency, TF over GST control) | 1.13 fold enrichment (6-mer frequency, TF over GST control) | 1.24 fold enrichment (6-mer frequency, TF over GST control) | 1.13 fold enrichment (6-mer frequency, TF over GST control) | 1.05 fold enrichment (6-mer frequency, TF over GST control) | 1.02 fold enrichment (6-mer frequency, TF over GST control) | 1.17 fold enrichment (6-mer frequency, TF over GST control) | 1.12 fold enrichment (6-mer frequency, TF over GST control) | 1.16 fold enrichment (6-mer frequency, TF over GST control)
CTGAGC | 1.08 fold enrichment (6-mer frequency, TF over GST control) | 1.15 fold enrichment (6-mer frequency, TF over GST control) | 1.18 fold enrichment (6-mer frequency, TF over GST control) | 1.09 fold enrichment (6-mer frequency, TF over GST control) | 1.19 fold enrichment (6-mer frequency, TF over GST control) | 1.18 fold enrichment (6-mer frequency, TF over GST control) | 1.11 fold enrichment (6-mer frequency, TF over GST control) | 1.06 fold enrichment (6-mer frequency, TF over GST control) | 1.18 fold enrichment (6-mer frequency, TF over GST control)
TTTCCA | 1.37 fold enrichment (6-mer frequency, TF over GST control) | 1.31 fold enrichment (6-mer frequency, TF over GST control) | 1.39 fold enrichment (6-mer frequency, TF over GST control) | 1.23 fold enrichment (6-mer frequency, TF over GST control) | 1.36 fold enrichment (6-mer frequency, TF over GST control) | 1.27 fold enrichment (6-mer frequency, TF over GST control) | 1.37 fold enrichment (6-mer frequency, TF over GST control) | 1.39 fold enrichment (6-mer frequency, TF over GST control) | 1.31 fold enrichment (6-mer frequency, TF over GST control)
CCCACG | 1.17 fold enrichment (6-mer frequency, TF over GST control) | 1.2 fold enrichment (6-mer frequency, TF over GST control) | 1.26 fold enrichment (6-mer frequency, TF over GST control) | 1.09 fold enrichment (6-mer frequency, TF over GST control) | 1.19 fold enrichment (6-mer frequency, TF over GST control) | 1.2 fold enrichment (6-mer frequency, TF over GST control) | 1.08 fold enrichment (6-mer frequency, TF over GST control) | 1.16 fold enrichment (6-mer frequency, TF over GST control) | 1.29 fold enrichment (6-mer frequency, TF over GST control)
